Laboratory results from PubChem BioAssay (NCI).
Compounds without any hit were thinned out: in the full panel of roughly 79,000, 15% have a hit. Calls of active or inactive are those of the source. Rule as the data show it: active = growth inhibition above about 70%; inactive = the rest.

Tests used:
[1] = NCI Yeast Anticancer Drug Screen. Data for the wt1 strain (AID 149);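 also: 0% = growth of vehicle-treated wt1 cultures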; conditions: S. cerevisiae wt1 strain (SPY 50644) growth inhibition, active compounds read high
Summary of the method: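 Compounds are added to wt1 yeast cultures. Growth is then measured. Inhibition is expressed relative to vehicle-treated controls.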

[2] = NCI Yeast Anticancer Drug Screen. Data for the rad50EPP+ strain (AID 151);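 also: 0% = growth of vehicle-treated control cultures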; conditions: S. cerevisiae rad50 mutant strain, active compounds read high
Summary of the method: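 Exposing the rad50EPP+ strain to each compound, growth was compared with vehicle-only cultures to give inhibition.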

[3] = NCI Yeast Anticancer Drug Screen. Data for the mgt1 strain (AID 153); conditions: S. cerevisiae mgt1 mutant growth inhibition, active compounds read high
Summary of the method: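 Genetically defined yeast (mgt1) treated with compound; inhibition of growth expressed against vehicle-treated controls.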

[4] = NCI Yeast Anticancer Drug Screen. Data for the rad50 strain (AID 155);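 also: 0% = growth of vehicle-only cultures of the same strain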; conditions: S. cerevisiae rad50 strain growth inhibition, active compounds read high
Summary of the method: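 Inhibition values express reduced yeast growth in compound-treated cultures relative to vehicle-treated controls.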

[5] = NCI Yeast Anticancer Drug Screen. Data for the mec2-1 strain (AID 157); conditions: S. cerevisiae mec2-1 strain, active compounds read high
Summary of the method: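 Readout is yeast growth inhibition, normalised to vehicle-treated controls, in the mec2-1 strain exposed to compound.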

[6] = NCI Yeast Anticancer Drug Screen. Data for the rad14 strain (AID 159);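 also: 0% = growth of vehicle-treated control cultures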; conditions: S. cerevisiae rad14 strain growth inhibition, active compounds read high
Summary of the method: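 A mutant yeast strain defective in DNA damage repair is treated with compound; inhibition of its growth is scored against untreated, vehicle-exposed cultures.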

[7] = NCI Yeast Anticancer Drug Screen. Data for the sgs1 mgt1 strain (AID 161);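 also: 0% = growth of cultures given vehicle only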; conditions: S. cerevisiae sgs1 mgt1 strain, active compounds read high
Summary of the method: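 This yeast growth screen uses a strain with defined DNA-repair lesions; compound-treated growth is compared with vehicle-treated growth.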

[8] = NCI Yeast Anticancer Drug Screen. Data for the CLN2oe strain (AID 163);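 also: 0% = growth of vehicle-only control cultures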; conditions: S. cerevisiae CLN2oe strain, active compounds read high
Summary of the method: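 Values reflect how much compound exposure reduced yeast growth, referenced to vehicle-exposed cells. Assay organism is a strain with a defined genetic change affecting cell-cycle control.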

[9] = NCI Yeast Anticancer Drug Screen. Data for the cln2 rad14 strain (AID 165);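 also: 0% = growth equal to vehicle treated cultures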; conditions: S. cerevisiae cln2 rad14 strain, active compounds read high
Summary of the method: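 Relative to vehicle controls, growth inhibition of compound-treated cln2 rad14 yeast was recorded.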

[10] = NCI Yeast Anticancer Drug Screen. Data for the bub3 strain (AID 167); conditions: S. cerevisiae bub3 mutant strain, active compounds read high
Summary of the method: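 Steps: expose the mutant yeast strain to compound; grow alongside vehicle-treated cultures; measure growth; express inhibition against the vehicle cultures.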

[11] = NCI Yeast Anticancer Drug Screen. Data for the wt2 strain (AID 169);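 also: 0% = growth of vehicle-treated yeast cultures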; conditions: S. cerevisiae wt2 strain growth inhibition, active compounds read high
Summary of the method: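 Values express reduction in yeast growth under compound treatment, referenced to vehicle-treated cells.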

[12] = NCI Yeast Anticancer Drug Screen. Data for the mlh1 strain (AID 171);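 also: 0% = growth of vehicle-treated control cultures of the same strain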; conditions: S. cerevisiae mlh1 strain growth inhibition, active compounds read high
Summary of the method: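 Steps: expose the defined-mutant yeast strain to compound; expose a parallel culture to vehicle; measure growth; express compound effect as inhibition relative to the vehicle culture.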

[13] = NCI Yeast Anticancer Drug Screen. Data for the sgs1 strain (AID 173);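 also: 0% = growth of vehicle-only control cultures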; conditions: S. cerevisiae sgs1 mutant, active compounds read high
Summary of the method: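 Treat defined-mutant yeast with compound; measure growth; calculate inhibition relative to vehicle-treated cells.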

[14] = NCI Yeast Anticancer Drug Screen. Data for the mlh1 rad18 strain (AID 175); conditions: S. cerevisiae mlh1 rad18 strain growth inhibition, active compounds read high
Summary of the method: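 Test agents were incubated with a yeast strain of defined genotype (DNA damage repair defect). Inhibition of growth was derived by comparison with vehicle-exposed cultures.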

[15] = NCI Yeast Anticancer Drug Screen. Data for the rad18 strain (AID 177); conditions: S. cerevisiae rad18 mutant growth inhibition, active compounds read high
Summary of the method: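 A genetically defined yeast mutant impaired in DNA damage repair was treated with test compounds, then its growth was measured against cultures receiving vehicle alone.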

[16] = at 5.0 µM (retest, dose inferred, filed as 0.5)
[17] = at 50.0 µM (retest, dose inferred, filed as 5.0)

Measured: growth inhibition

Cc1c(N=Nc2ccc(Cl)cc2)c(C)n(C2OC(CO)C(O)C(O)C2O)c(=S)c1C#N (stereo not drawn)
inactive: [1]; at 1.2 µM 1% | [1]; at 3.7 µM 2% | [1]; at 11.0 µM 3% | [1]; at 33.0 µM 9% | [1]; at 100.0 µM 24% | [2]; at 1.2 µM 5% | [2]; at 3.7 µM 19% | [2]; at 11.0 µM 40% | [2]; at 33.0 µM 66% | [3]; at 1.2 µM -1% | [3]; at 3.7 µM 1% | [3]; at 11.0 µM 12% | [3]; at 33.0 µM 66% | [4]; at 1.2 µM -3% | [4]; at 3.7 µM -9% | [4]; [16] -11% | [4]; at 11.0 µM -2% | [4]; at 33.0 µM 35% | [4]; [17] 52% | [4]; at 50.0 µM 60.4% | [4]; at 100.0 µM 66% | [5]; at 1.2 µM 2% | [5]; at 3.7 µM 3% | [5]; [16] -5% | [5]; at 11.0 µM 6% | [5]; at 33.0 µM 21% | [5]; [17] 40% | [5]; at 50.0 µM 60.2% | [5]; at 100.0 µM 28% | [6]; at 1.2 µM -2% | [6]; at 3.7 µM -3% | [6]; at 11.0 µM 6% | [6]; at 33.0 µM 28% | [7]; [16] 1% | [7]; [17] 65% | [8]; at 1.2 µM -2% | [8]; at 3.7 µM -2% | [8]; at 11.0 µM 1% | [8]; at 33.0 µM 15% | [8]; at 100.0 µM 54% | [9]; [16] 44% | [9]; [17] 52% | [9]; at 50.0 µM 59.5% | [10]; at 1.2 µM 0% | [10]; at 3.7 µM 2% | [10]; [16] 1% | [10]; at 11.0 µM 9% | [10]; at 33.0 µM 23% | [10]; [17] -3% | [10]; at 100.0 µM 45% | [11]; at 1.2 µM -2% | [11]; at 3.7 µM -3% | [11]; at 11.0 µM 1% | [11]; at 33.0 µM 37% | [12]; at 1.2 µM 2% | [12]; at 3.7 µM 1% | [12]; at 11.0 µM 8% | [12]; at 33.0 µM 45% | [13]; at 1.2 µM 1% | [13]; at 3.7 µM 5% | [13]; at 11.0 µM 12% | [13]; at 33.0 µM 55% | [14]; [16] -19% | [14]; [17] 53% | [15]; at 1.2 µM -1% | [15]; at 3.7 µM 8% | [15]; at 11.0 µM 18% | [15]; at 33.0 µM 59%
active: [2]; at 100.0 µM 81% | [3]; at 100.0 µM 91% | [6]; at 100.0 µM 71% | [7]; at 50.0 µM 87% | [10]; at 50.0 µM 75.5% | [11]; at 100.0 µM 90% | [12]; at 100.0 µM 90% | [13]; at 100.0 µM 82% | [14]; at 50.0 µM 83.9% | [15]; at 100.0 µM 83%

COC1=C(N=[N+]=[N-])C(=O)c2ncccc2C1=O
active: [1]; at 100.0 µM 92% | [2]; at 11.0 µM 89% | [2]; at 33.0 µM 94% | [2]; at 100.0 µM 95% | [3]; at 33.0 µM 81% | [3]; at 100.0 µM 94% | [4]; at 3.7 µM 84% | [4]; [16] 86% | [4]; at 11.0 µM 93% | [4]; at 33.0 µM 94% | [4]; [17] 95% | [4]; at 50.0 µM 82.2% | [4]; at 100.0 µM 95% | [5]; at 33.0 µM 93% | [5]; [17] 94% | [5]; at 50.0 µM 85.5%
inactive: [1]; at 1.2 µM 3% | [1]; at 3.7 µM 6% | [1]; at 11.0 µM 10% | [1]; at 33.0 µM 52% | [2]; at 1.2 µM 31% | [2]; at 3.7 µM 60% | [3]; at 1.2 µM 10% | [3]; at 3.7 µM 7% | [3]; at 11.0 µM 31% | [4]; at 1.2 µM 56% | [5]; at 1.2 µM 6% | [5]; at 3.7 µM 38% | [5]; [16] 38% | [5]; at 11.0 µM 68%
